Reference: the supplement of paper PMC11732987, “Enantioselective OTUD7B fragment discovery through chemoproteomics screening and high-throughput optimisation” (Communications Chemistry, 2025)

Columns and labels:
Test in all cases: log2 ratio of Biotin-Ahx-Ub-VS probe labelling (fragment/DMSO); higher = less target engagement (more negative = stronger competition), active = hit call of the paper (q ≤ 0.05, log2 ratio ≤ -1)
Conditions in all cases: compound concentration: 200 uM; treatment time: 3 h
[1] = molecular target: USP34 (UniProt Q70CQ2)
Outline: (§1)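 Triplicate samples of HEK293T lysate, 495 µg each, received fragment at 200 µM or vehicle for 3 h, followed by Biotin-Ahx-Ub-VS (0.5 µM final) for 1 h. After NeutrAvidin enrichment of labelled DUBs and LysC/trypsin digestion, peptides were run by diaPASEF LC-MS/MS. The values are average log2 fragment/vehicle ratios from global-median-normalised Spectronaut label-free quantities, tested by unpaired t-test on proteins having ≥2 unique peptides.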

[2] = molecular target: T1, USP36 (UniProt Q9P275)
T1 sequence (whole entry): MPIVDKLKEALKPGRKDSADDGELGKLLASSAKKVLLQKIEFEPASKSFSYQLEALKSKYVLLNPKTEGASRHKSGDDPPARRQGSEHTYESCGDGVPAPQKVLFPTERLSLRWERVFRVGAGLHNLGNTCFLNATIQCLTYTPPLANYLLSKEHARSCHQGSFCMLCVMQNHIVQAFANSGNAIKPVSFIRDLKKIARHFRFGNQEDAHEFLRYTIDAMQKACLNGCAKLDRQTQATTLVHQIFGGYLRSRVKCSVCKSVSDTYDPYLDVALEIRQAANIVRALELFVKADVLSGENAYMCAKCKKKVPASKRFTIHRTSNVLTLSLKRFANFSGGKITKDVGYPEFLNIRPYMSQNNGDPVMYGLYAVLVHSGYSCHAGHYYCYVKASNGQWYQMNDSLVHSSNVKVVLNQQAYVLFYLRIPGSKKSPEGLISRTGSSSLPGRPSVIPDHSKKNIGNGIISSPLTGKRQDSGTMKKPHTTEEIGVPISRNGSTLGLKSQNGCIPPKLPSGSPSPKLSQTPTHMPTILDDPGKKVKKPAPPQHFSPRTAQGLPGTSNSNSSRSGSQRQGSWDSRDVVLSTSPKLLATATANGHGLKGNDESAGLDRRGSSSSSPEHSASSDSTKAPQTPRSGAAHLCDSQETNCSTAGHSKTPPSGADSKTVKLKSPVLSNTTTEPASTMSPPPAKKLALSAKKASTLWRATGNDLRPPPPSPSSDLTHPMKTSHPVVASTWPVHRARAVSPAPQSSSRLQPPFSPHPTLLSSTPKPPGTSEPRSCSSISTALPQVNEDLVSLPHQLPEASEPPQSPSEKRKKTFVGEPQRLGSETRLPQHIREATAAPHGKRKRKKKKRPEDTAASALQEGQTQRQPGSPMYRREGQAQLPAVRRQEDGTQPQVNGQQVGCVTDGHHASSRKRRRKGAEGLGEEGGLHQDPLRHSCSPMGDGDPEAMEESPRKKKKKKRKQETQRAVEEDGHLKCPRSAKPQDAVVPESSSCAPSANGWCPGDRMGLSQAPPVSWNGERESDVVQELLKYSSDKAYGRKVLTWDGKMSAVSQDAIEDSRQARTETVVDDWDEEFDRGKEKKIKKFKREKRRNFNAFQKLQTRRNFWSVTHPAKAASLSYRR
Outline: as §1

[3] = molecular target: T2, USP38 (UniProt Q8NB14)
T2 sequence (whole entry): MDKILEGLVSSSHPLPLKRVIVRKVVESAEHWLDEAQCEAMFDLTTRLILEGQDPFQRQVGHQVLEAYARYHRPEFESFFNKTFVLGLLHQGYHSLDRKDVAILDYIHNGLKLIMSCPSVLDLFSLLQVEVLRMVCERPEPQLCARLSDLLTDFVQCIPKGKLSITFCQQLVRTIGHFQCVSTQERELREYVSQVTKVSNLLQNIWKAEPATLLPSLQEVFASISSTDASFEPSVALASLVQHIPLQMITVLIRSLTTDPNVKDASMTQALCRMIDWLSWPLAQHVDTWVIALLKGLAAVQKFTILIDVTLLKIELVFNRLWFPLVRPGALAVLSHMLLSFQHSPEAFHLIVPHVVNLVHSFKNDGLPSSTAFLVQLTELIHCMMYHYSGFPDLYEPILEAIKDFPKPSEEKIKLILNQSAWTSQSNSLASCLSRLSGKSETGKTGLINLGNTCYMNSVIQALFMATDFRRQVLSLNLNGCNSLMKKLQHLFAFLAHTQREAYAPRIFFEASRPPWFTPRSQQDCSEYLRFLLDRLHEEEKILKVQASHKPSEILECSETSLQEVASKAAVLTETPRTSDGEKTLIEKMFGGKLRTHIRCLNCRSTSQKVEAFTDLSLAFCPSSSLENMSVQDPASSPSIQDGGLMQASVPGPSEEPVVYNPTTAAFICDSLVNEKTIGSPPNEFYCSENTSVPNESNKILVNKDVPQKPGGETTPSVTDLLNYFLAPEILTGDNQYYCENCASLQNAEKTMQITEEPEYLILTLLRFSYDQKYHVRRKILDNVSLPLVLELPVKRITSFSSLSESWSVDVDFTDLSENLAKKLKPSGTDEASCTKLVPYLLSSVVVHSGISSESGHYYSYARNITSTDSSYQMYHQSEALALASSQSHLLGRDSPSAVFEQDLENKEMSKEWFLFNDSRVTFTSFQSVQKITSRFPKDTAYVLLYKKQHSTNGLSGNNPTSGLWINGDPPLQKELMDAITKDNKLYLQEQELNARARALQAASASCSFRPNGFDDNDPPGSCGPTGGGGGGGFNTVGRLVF
Outline: as §1

[4] = molecular target: T3, USP39 (UniProt Q53GS9)
T3 sequence (whole entry): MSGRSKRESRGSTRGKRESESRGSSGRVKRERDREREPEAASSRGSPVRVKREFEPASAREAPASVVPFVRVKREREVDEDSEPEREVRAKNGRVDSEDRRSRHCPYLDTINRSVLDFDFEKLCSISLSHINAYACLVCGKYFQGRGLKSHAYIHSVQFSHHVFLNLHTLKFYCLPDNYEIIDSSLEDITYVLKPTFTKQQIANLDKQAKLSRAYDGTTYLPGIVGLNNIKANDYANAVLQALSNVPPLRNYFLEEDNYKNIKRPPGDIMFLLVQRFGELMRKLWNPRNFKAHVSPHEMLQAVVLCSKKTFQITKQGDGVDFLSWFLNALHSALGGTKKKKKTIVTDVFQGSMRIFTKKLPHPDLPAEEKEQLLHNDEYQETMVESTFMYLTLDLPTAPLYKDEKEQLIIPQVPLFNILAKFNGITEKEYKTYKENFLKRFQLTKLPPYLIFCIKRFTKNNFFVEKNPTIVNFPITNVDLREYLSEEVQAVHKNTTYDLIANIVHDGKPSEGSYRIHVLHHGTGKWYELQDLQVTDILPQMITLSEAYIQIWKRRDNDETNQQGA
Outline: as §1

[5] = molecular target: T4, USP4 (UniProt Q13107)
T4 sequence (whole entry): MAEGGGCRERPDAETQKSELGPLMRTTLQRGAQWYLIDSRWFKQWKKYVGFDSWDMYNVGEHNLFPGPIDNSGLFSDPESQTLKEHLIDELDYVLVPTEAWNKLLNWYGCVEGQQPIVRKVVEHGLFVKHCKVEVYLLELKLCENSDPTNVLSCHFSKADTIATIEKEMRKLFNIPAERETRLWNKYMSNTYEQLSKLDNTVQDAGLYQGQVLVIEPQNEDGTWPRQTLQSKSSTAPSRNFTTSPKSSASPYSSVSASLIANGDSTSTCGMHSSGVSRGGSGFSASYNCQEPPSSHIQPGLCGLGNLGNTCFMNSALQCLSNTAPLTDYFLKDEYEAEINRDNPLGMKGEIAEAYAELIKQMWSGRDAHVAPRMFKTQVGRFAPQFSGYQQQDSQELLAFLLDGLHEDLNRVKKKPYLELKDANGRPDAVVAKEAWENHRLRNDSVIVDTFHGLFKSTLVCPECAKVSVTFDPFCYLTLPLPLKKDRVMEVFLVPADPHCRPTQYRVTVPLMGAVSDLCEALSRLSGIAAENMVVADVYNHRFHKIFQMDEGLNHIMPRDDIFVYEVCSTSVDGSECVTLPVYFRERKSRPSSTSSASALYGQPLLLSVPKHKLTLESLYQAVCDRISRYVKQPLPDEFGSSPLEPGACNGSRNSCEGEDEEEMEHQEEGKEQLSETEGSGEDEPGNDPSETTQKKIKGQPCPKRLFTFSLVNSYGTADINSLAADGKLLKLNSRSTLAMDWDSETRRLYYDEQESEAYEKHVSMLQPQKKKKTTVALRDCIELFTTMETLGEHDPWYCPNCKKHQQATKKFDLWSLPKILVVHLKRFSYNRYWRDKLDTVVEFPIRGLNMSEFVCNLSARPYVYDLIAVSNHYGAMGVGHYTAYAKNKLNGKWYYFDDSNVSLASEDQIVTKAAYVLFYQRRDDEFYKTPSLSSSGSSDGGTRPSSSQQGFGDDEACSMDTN
Outline: as §1

Measured: log2 ratio of Biotin-Ahx-Ub-VS probe labelling

USP34, sequence (Q70CQ2 whole entry, the tested form may be a part): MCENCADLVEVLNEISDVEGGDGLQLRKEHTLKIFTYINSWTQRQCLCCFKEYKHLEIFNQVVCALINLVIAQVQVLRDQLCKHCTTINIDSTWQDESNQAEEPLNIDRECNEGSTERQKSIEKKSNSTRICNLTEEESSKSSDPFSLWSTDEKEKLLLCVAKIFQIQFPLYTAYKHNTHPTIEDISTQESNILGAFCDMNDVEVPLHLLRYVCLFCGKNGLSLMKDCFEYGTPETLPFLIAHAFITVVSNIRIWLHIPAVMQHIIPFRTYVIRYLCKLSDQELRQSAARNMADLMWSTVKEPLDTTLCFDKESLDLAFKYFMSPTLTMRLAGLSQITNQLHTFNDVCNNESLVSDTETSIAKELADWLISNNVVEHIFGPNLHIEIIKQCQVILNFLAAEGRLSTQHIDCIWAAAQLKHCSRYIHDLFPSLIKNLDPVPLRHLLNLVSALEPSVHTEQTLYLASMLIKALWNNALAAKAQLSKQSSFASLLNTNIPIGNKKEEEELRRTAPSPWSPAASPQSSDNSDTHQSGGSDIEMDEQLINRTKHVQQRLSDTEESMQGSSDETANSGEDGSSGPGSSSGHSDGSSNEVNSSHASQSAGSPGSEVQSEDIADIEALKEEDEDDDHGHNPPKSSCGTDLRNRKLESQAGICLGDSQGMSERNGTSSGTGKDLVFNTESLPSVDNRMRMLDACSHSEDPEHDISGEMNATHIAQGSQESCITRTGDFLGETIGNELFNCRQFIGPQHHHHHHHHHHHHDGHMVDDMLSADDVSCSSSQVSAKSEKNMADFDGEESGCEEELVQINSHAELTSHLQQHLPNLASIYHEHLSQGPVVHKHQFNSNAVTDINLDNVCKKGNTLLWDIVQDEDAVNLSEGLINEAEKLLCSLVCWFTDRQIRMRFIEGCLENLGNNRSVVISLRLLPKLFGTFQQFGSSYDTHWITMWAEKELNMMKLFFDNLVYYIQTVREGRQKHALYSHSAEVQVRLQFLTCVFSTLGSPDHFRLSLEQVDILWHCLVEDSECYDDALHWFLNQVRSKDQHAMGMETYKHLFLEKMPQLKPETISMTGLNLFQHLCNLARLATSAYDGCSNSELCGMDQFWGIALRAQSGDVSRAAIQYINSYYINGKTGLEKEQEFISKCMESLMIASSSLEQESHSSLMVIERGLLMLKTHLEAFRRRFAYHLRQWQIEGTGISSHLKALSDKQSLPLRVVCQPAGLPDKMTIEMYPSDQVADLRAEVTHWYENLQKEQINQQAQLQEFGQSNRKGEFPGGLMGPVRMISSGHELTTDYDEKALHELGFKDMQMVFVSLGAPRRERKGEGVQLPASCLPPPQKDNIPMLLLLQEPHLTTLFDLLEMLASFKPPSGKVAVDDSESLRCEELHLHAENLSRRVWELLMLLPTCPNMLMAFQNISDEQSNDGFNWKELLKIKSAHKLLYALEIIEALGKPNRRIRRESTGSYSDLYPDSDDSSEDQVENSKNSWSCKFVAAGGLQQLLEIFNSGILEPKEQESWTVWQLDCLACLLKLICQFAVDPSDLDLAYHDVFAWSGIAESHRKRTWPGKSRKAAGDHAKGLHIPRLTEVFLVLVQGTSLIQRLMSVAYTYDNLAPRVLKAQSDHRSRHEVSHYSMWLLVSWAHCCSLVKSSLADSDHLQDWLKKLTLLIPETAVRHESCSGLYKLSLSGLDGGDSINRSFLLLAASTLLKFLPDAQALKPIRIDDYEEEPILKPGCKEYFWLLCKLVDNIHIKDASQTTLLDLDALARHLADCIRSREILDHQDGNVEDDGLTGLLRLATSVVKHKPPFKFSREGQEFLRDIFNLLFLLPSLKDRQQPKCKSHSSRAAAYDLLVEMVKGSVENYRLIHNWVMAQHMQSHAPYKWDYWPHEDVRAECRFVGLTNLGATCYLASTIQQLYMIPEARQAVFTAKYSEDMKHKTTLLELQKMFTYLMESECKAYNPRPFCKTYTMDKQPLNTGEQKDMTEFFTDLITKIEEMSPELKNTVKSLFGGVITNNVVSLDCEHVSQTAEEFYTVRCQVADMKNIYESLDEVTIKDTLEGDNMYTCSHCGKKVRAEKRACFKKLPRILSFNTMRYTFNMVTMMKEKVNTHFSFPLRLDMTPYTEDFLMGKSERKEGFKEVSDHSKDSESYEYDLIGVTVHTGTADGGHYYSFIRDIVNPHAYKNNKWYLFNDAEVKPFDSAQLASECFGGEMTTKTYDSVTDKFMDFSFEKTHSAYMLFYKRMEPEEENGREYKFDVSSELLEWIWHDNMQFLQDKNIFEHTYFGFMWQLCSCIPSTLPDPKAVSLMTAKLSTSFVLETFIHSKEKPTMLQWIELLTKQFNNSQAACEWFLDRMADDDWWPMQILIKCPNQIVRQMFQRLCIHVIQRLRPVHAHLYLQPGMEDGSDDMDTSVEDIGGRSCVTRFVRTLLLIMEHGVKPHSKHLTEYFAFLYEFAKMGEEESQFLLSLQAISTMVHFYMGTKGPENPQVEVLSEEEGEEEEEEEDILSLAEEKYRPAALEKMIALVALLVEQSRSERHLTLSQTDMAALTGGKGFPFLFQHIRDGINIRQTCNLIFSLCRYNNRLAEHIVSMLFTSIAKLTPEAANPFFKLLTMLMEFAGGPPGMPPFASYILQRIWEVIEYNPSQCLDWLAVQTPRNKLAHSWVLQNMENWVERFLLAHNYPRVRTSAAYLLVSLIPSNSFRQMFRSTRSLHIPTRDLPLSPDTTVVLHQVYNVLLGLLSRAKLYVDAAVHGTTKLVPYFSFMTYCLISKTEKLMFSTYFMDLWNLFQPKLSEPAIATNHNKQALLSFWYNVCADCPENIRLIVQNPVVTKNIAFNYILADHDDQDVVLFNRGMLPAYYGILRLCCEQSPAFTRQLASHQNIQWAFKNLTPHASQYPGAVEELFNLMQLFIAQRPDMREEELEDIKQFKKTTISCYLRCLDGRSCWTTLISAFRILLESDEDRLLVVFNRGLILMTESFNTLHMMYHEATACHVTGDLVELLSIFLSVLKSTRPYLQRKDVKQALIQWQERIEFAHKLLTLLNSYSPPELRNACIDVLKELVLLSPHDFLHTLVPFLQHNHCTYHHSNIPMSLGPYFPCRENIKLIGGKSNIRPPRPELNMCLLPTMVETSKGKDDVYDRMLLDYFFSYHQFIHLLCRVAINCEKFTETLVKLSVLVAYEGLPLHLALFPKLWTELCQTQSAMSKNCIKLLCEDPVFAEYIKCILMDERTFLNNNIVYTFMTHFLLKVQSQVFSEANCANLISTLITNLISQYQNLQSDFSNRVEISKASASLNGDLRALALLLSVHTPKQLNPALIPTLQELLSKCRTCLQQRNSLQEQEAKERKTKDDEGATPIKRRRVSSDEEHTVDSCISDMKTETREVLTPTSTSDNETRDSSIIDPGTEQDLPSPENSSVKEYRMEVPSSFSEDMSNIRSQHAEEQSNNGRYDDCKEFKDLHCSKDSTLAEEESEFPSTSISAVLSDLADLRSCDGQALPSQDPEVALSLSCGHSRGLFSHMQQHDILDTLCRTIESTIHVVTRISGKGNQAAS

O=C(CCl)N1CCOC2(CCC2)CC1
inactive: [1] -0.139 | [2] -0.163 | [3] -0.056 | [4] 0.138 | [5] -0.409
